Molecules are shown by their SMILES. The campaign covered roughly 1,500 compounds. About 430 (29%) were called active. No rule for the calls is given here. A selection follows. A call without a number means that no potency is given here. Potency and affinity values are given separately.

This assay can be described thus: glucose-independent GLuc insulin release activation – cell-based, INS-1E, Gaussia luciferase, luminescence, cherry-pick, counter-screen for glucose-dependent insulin secretion activators, dose response (AID 977606). To be noted: INS-1E Gaussia luciferase insulin secretion, no glucose, 100% = twice neutral-control luminescence; series mostly up to 35 µM.
Take `CC(=O)c1cccc(-c2csc3ncnc(Sc4nnnn4C)c23)c1`: the molecule was called inactive.
With `CN1C(=O)NC(c2ccc(O)cc2)C2=C1CN(c1ccccc1)C2=O` (stereo not drawn), the call was inactive.
Consider `O=C(CC(NC(=O)c1ccccc1)c1ccccc1)Nc1cccc2ccccc12` (stereo not drawn), for which the call was inactive.
For `Cc1ccc(NC(=O)c2ccccc2-c2ccccc2C(=O)O)cc1C` the value was “inactive”; for `C=C(C)C1Cc2c(C)nn(-c3cccc4cccnc34)c2C1` (stereo not drawn), “inactive”; for `O=C(COc1ccc(Cl)cc1)NCCS(=O)(=O)N1CCN(c2ccccc2F)CC1`, “inactive”.
`O=C(COc1cccc2c1CCNC2=O)NC1CCCCC1`: the molecule was classed as inactive.
The entry for `COc1ccc(CN(C)C(=O)CCN=C2NS(=O)(=O)c3ccccc32)c(OC)c1` is “inactive”; for `COc1ccc(Cc2nnc(NC(=O)Cc3cccs3)s2)cc1OC` it is “inactive”.
Turning to `CC(C)CC(=O)Nc1cccc(-c2nc3ncccc3o2)c1`, the molecule was classed as inactive.
The entry for `CCOC(=O)c1oc2ccccc2c1NC(=O)c1ccco1` is “inactive”; for `CCOC(=O)c1c(C)[nH]c(C(C)=NNC(=O)c2cccs2)c1C` it is “inactive”; for `CCCCOc1ccc(SCCCN2CCOCC2)cc1` it is “inactive”.
For `C/C(=N\NC(=O)CO/N=C(\C)c1cccs1)c1ccc(N)cc1` the value was “inactive”; for `Cc1ccnc(NS(=O)(=O)c2ccc(NC(=O)CCc3ccccc3)cc2)n1`, “inactive”.
The entry for `FC(F)(F)c1ccc(Cl)c(-n2c(Cc3cccs3)n[nH]c2=S)c1` is “inactive”; for `COc1ccc(CNC(=O)C2Cc3c(-c4ccccc4)ccnc3O2)cc1OC` (stereo not drawn) it is “inactive”.
With `O=C(OC1CCOC1=O)c1cc(-c2ccc(Cl)cc2)nc2ccccc12` (stereo not drawn), the molecule was called inactive.
The entry for `COc1ccc(C2CNC(=O)C2)cc1OC1CCCC1` (stereo not drawn) is “inactive”.
For `O=S(=O)(NCc1ccccc1)c1ccc(S(=O)(=O)N2CCCCC2)cc1` the value was “inactive”; for `CCCn1c(O)c(N=NC(=O)c2cccnc2)c2cc(Br)ccc21`, “inactive”.
Turning to `COc1ccc(C(=O)N=C2CCC(C#N)=C3c4cc(OC)c(OC)cc4CCN23)cc1`, the molecule was classed as inactive.
For `C=CCN=c1sc(C(=O)OC)cc(=O)n1CC=C` the value was “inactive”; for `CC(=O)C(C)n1c(CN(C)Cc2ccccc2)nc2c1c(=O)n(C)c(=O)n2C` (stereo not drawn), “inactive”; for `COC(=O)C1CCN(c2cc(Cl)nc(N)n2)CC1`, “inactive”.
For `COc1ccc(C(=O)Nc2ccccc2C(=O)NCC2CCCO2)cc1` (stereo not drawn) the value was “inactive”; for `O=C(NC(=S)NCC1CCCO1)c1ccc(Cl)cc1Cl` (stereo not drawn), “inactive”; for `O=C(Nc1ccc(Br)cc1)c1cc2ccccn2n1`, “inactive”.
For `COC(=O)c1c(C)oc(C)c1S(=O)(=O)Nc1ccc(C(C)C)cc1` the value was “inactive”; for `COc1ccc(/C=C/c2noc(-c3ccccc3OC(C)=O)n2)cc1`, “inactive”.
For the molecule `CCCCc1[nH]c(=O)c(C#N)c2c1CCCC2`, the call was inactive.
The entry for `COC(=O)c1ccc(Oc2ccc(C(F)(F)F)cn2)cc1` is “inactive”; for `c1cc2c(cc1CN1CCN(C3CCCCCC3)CC1)OCO2` it is “inactive”.
In the case of `CCOc1ncccc1C(=O)NCc1ccc(C)cc1`, the result was inactive.
Take `CCOc1ncccc1C(=O)NNC(=O)c1ccccc1-n1cccc1`: the molecule was classed as inactive.
For `O=C(c1cccs1)N(Cc1ccccn1)Cc1ccco1` the value was “inactive”; for `COc1ccc2nc(CCN(C)C(=O)C3CCC(=O)N(Cc4cccc(F)c4)C3)[nH]c2c1` (stereo not drawn), “inactive”; for `CC1(C)CCCC(C)(C)N1CC(O)COCCOc1ccc(Br)cc1` (stereo not drawn), “inactive”.
The entry for `Cc1ccc2c(c1)CCCN2C(=O)c1ccc2c(c1)OCO2` is “inactive”.
For `CN(C(=O)c1ccc2c(c1)SC1=NS(=O)(=O)CCN12)C(c1ccccc1)c1ccccc1` the value was “inactive”.
In the case of `CCOc1ccc(CCNC(=O)Cn2ccc3ccccc3c2=O)cc1OCC`, the molecule was called inactive.
For `COc1cc(CN(C)c2ccc(S(=O)(=O)N3CCCC3)cn2)ccc1OC(F)F` the value was “inactive”; for `CC(C)(C)C1=Nn2c(nnc2C2CCCCC2)SC1`, “inactive”; for `COc1ccc(CCNC(=O)CCC(=O)c2cccs2)cc1OC`, “inactive”.
The entry for `COc1ccc(C2CC(=O)C(c3ccc(C)cc3)=CN2Cc2ccccc2)cc1` (stereo not drawn) is “inactive”; for `CCN1CCN(c2nnc(-c3ccccc3)c3ccccc23)CC1` it is “inactive”; for `CCn1cc(C(=O)O)c(=O)c2cc(F)c(N3CCN(C(=S)NC(=O)c4cccc(C)c4)CC3)cc21` it is “inactive”.
For `CCOC(=O)c1nn(-c2ccccc2)c2nc(Nc3ccccc3)cc(=O)n12`, the molecule was classed as inactive.
On to `CC1CC1C(=O)Nc1cc(C(F)(F)F)ccc1N1CCOCC1` (stereo not drawn), for which the call was inactive.
As for `O=C(N=C1SC2CS(=O)(=O)CC2N1c1ccc(F)c(Cl)c1)C1CC1` (stereo not drawn), the outcome was inactive.
For `CCCc1nc(-c2cc3cc(C)ccc3[nH]c2=O)no1` the value was “inactive”; for `CC(=O)N1CCN(c2nnc(-c3ccc(C)cc3)c3ccccc23)CC1`, “inactive”.
The entry for `Cc1ccc(-c2ccc([C@@H]3[C@@H]4CN(Cc5ccccc5F)C[C@H]3N4)cc2)cc1` is “inactive”.
For the molecule `O=c1c2sccc2n(Cc2cccc(F)c2)c(=O)n1-c1ccc(F)cc1`, the call was inactive.
The entry for `CC1Oc2ccccc2N(Cc2cccc(F)c2)C1=O` (stereo not drawn) is “inactive”.
The entry for `COc1ccc(CN(C)C(=O)COc2cccc(-n3cnnn3)c2)cc1OC` is “inactive”.
The entry for `COc1cc(/C=N/NC(=O)CNC(=O)c2cccs2)ccc1O` is “inactive”; for `O=C(Nc1ccc(F)cc1)C1COc2ccccc2O1` (stereo not drawn) it is “inactive”.
Consider `CN(C(=O)c1ccc(C#N)cc1)c1nnc(-c2cnccn2)s1`, for which the molecule was called inactive.
The entry for `CC(C)CCn1c(=O)c2ccccc2n2c(CN3CCOCC3)nnc12` is “inactive”; for `O=C(NC(=S)Nc1cccc2[nH]ncc12)c1ccccc1` it is “inactive”; for `COc1ccc(C(=O)/C=C2/c3ccccc3CC(C)(C)N2C)cc1OC` it is “inactive”.
Consider `Nc1[nH]c(C(=O)c2ccccc2)c(-c2ccncc2)c1C(=O)NCc1cccc2ccccc12`, for which the call was inactive.
The entry for `COc1cc(CN2CCC(n3nccc3NC(=O)C3CCOC3)CC2)ccc1F` (stereo not drawn) is “inactive”.
The entry for `COc1ccc(C(=O)O/N=C(\N)c2ccc(OC)c(OC)c2)cc1` is “inactive”; for `COc1ccc(C(=O)c2ccc(OC)c(OC)c2)cc1` it is “inactive”; for `COc1ccc(-c2nc(N)ncc2-c2ccc(OC)c(OC)c2)c(O)c1` it is “inactive”.
For `COc1ccc(C(=O)c2cnc[nH]2)cc1OC` the value was “inactive”; for `c1ccc(-c2nnc3n2-c2ccccc2SC3)cc1`, “inactive”; for `COCCOC(=O)C1=C(C)NC(=O)N(C(C)=O)C1c1ccc(Cl)cc1` (stereo not drawn), “inactive”.
For the molecule `Cc1cc2nc(-c3ccc(Cl)cc3)c(Cc3ccsc3)n2c(C)c1Br`, the molecule was called inactive.
Take `CCn1c(C)nc2cc(S(=O)(=O)C(F)(F)F)ccc21`: the result was inactive.
For `COc1cc2[nH]c3c(Cl)ncnc3c2cc1OC` the value was “inactive”; for `COc1ccc(CC(=O)O/N=C(\N)c2ccccc2)cc1OC`, “inactive”; for `COc1ccc(/C=N/NC(=O)CCOc2ccccc2C)cc1OC`, “inactive”.
The entry for `COc1ccc(/C=N/NC(=O)Cn2nnc3ccccc32)cc1OC` is “inactive”; for `CNS(=O)(=O)c1ccc2c3c(cccc13)C(=O)N2` it is “inactive”.
Turning to `CCOC(=O)c1c(N)c(C#N)c2n1CCCC2`, the result was inactive.
The entry for `COc1ccc(NC(=O)C2CCCN2S(=O)(=O)c2ccc3c(c2)CC(C)N3C(C)=O)cc1OC` (stereo not drawn) is “inactive”; for `O=S(=O)(c1ccc(Cl)nc1)N1CCc2ccccc21` it is “inactive”.
`COc1ccc(CC(=O)OCC(=O)N2CCCc3ccccc32)cc1OC`: the result was inactive.
The entry for `COc1ccc(C2=NOC(C(=O)Nc3cccnc3)C2)cc1OC` (stereo not drawn) is “inactive”; for `CCOC(=O)c1sc2ncn(/N=C/c3cccnc3)c(=O)c2c1C` it is “inactive”.
For `COc1cc(C(=O)Nc2ccn(C)n2)ccc1OC(F)F` the value was “inactive”; for `O=c1c2ccccc2nc(-c2ccco2)n1Cc1ccccc1`, “inactive”; for `O=c1c2ccccc2nc(-c2ccco2)n1/N=C/c1ccco1`, “inactive”.
As for `O=C([C@H]1O[C@@H](n2ccc(=O)[nH]c2=O)[C@H](O)[C@@H]1O)N1CCN(c2ccc(Cl)cn2)CC1`, the call was inactive.
Regarding `CCCn1nc(C(=O)NC2CC2)c2ccccc2c1=O`, the call was inactive.
Consider `Cc1nc2ccccc2c(=O)n1CCCN1CCOCC1`, for which the molecule was called inactive.
For `CCOCCCn1c(SCc2ccccc2)nnc1-c1ccncc1` the value was “inactive”; for `CC(C)c1ccc(NC2CCCN(C(=O)c3cccnc3)C2)cc1` (stereo not drawn), “inactive”.
The entry for `COc1ccc(CCn2ccc(O)c(Cc3c(F)cccc3Cl)c2=O)cc1OC` is “inactive”.
For `CCN(C[C@H]1N[C@@](CC)(C(=O)OC)[C@H]2C(=O)N(C)C(=O)[C@@H]12)S(=O)(=O)c1ccc(OC)cc1` the value was “inactive”; for `COc1ccc(CCC(=O)NC2CCC(C)CC2)cc1` (stereo not drawn), “inactive”; for `COC(=O)C1=C(C)NC(=S)NC1c1ccc(OC)cc1` (stereo not drawn), “inactive”.
On to `CNc1nc(Nc2ccccc2)nc(OCC(F)(F)F)n1`, for which the result was inactive.
For `CCCCN(Cc1nc2ccccc2c(=O)[nH]1)C(=O)c1nn(C)c(=O)c2ccccc12` the value was “inactive”.
The entry for `c1cn2cc(-c3ccc(CN4CCOCC4)cc3)ccc2n1` is “inactive”; for `CC(C)CN(C(=O)C1CCCCC1)C1CCS(=O)(=O)C1` (stereo not drawn) it is “inactive”.
In the case of `Cc1ccc(CN(C(=O)c2cccs2)C2CCS(=O)(=O)C2)cc1` (stereo not drawn), the molecule was classed as inactive.
In the case of `Cc1c(Cc2ccccc2)sc(NC(=O)c2ccco2)c1C(N)=O`, the outcome was inactive.
For `Cc1c(Cc2ccccc2)sc(NC(=O)C(C)(C)C)c1C(N)=O`, the outcome was inactive.
Consider `COC(=O)c1cc(S(=O)(=O)NCC2CCN(Cc3cc(C)ccc3C)CC2)c[nH]1`, for which the molecule was called inactive.
The entry for `Cc1ccc(C)c(OCC(=O)NCC(C)(C)N2CCOCC2)c1` is “inactive”; for `Cc1ccc(C)c(OCC(=O)Nc2cc(NC(=O)COc3cc(C)ccc3C)cc(C(=O)O)c2)c1` it is “inactive”.
The entry for `O=C1CC(=O)Nc2cc(S(=O)(=O)NCc3cccs3)ccc2N1` is “inactive”; for `O=C1CSC(c2cccc(O)c2)N1Cc1ccccc1` (stereo not drawn) it is “inactive”; for `CC(C)Cc1nc2oc3c(NCc4cccnc4)ncnc3c2c2c1CCC2` it is “inactive”.
For `CCOC(=O)C1CCCN(C(=O)c2ccccc2OC(F)(F)F)CC1` (stereo not drawn) the value was “inactive”; for `CN(C)N1C(N)=C(C#N)C(c2ccc(F)cc2)C2=C1CCCC2=O` (stereo not drawn), “inactive”.
For the molecule `O=c1c2ccccc2c(-c2ccccc2)nn1-c1ccccn1`, the molecule was called inactive.
The entry for `O=C(O)c1ccc(-n2nc(-c3ccccc3)c3ccccc3c2=O)cc1` is “inactive”; for `Cc1ccccc1SC1CCN(C(=O)C2CCC(=O)N(C3CC3)C2)CC1` (stereo not drawn) it is “inactive”.

Values taken from PubChem BioAssay AID977606 (Broad Institute, 2014).
